Screening results deposited in PubChem by National Center for Advancing Translational Sciences (NCATS).
Nrf2 ARE act: activators of Nrf2 (ARE) signaling; AREc32 ARE-luciferase reporter (MCF7-derived line), luminescence, 24 h; Potency, µM (series often up to 46.1 µM), for inactives: top-dose activation, most hits filed as activators; actives 0.31% (n = 410,000); further: % of control where 0% means no effect; nearly all actives have a fitted effect of over 65% in size
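AREc32_Fluc, 1000 cells/well, OPTI-MEM + 5% FBS, o/n 37 deg C 5% CO2; 23 nL cpd by pin tool, 24 hr; Steady-Glo 30 min RT, luminescence.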
A549 tox: kills or reduces viability of A549 cells in Nrf2 counter-screen. A549 ARE-Fluc cells, CellTiter-Fluor viability, 18-24 h. AID 504648. Potency, µM (series often up to 46 µM), inactives show at the top dose activity change, negative = cytotoxicity, usual class: inhibitors. actives 0.16% (n = 390,000); further: on the % scale 0 is the no-effect control and ±100 the full control effect
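A549 ARE_Fluc cells in 5% FBS OPTI-MEM were exposed to compounds in concentration-response for 18-24 h at 37 deg C. Viability was read by CellTiter-Fluor fluorescence (Ex 405/Em 525) after 30 min, before the luciferase read.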
HepG2 tox: counter-screen for TGF-b inhibitors: cytotoxicity in HepG2 cells. HepG2 CAGA-GFP viability, ATP luminescence, 18 h. Potency, µM (titrated, usually from 46.1 µM), without a hit: at the highest dose activity change, negative = cytotoxicity, hits mostly cytotoxic. actives 0.76% (n = 410,000). AID 588856
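CellTiter-Glo luminescence gave cytotoxicity after 18 hours at 37 degrees C. The cells were HepG2 CAGA-GFP in 1% FBS DMEM, stimulated with 500 pg/mL TGF-beta after compound addition. %Activity was normalised to no-cell wells (complete cell-killing) and DMSO (no toxicity), and curves were fitted and classified.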
TGFb inhibitor: TGF-b pathway inhibition. actives 1.2% (n = 410,000). HepG2 CAGA-GFP TGF-b/SMAD3 reporter, GFP fluorescence, 18 h; TGF-beta stimulated, 500 pg/mL final. AID 588855. Potency, µM (top dose mostly 46.1 µM), without a hit: top-dose activity, negative = inhibition, hits mostly inhibitors; further: on the % scale 0 is the no-effect control and ±100 the full control effect; nearly all actives have a fitted effect of over 65% in size
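Inhibition of TGF-beta-driven CAGA-GFP reporter expression in HEPG2 cells is measured by cellular GFP fluorescence after 18 h stimulation with 500 pg/mL recombinant TGF-beta in 1% FBS medium at 37 degrees C.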
Nrf2 block: Nrf2 pathway inhibition; actives 2.1% (n = 360,000); A549 ARE-Fluc reporter, luciferase luminescence, 18-24 h; Potency, µM (top dose mostly 46 µM), inactives show top-dose activity change, negative = inhibition, most hits filed as inhibitors; further: on the % scale 0 is the no-effect control and ±100 the full control effect; nearly all actives have a fitted effect of over 60% in size
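Two sequential reads on A549 ARE_Fluc cells exposed to compound for 18-24 h: a CellTiter-Fluor fluorescence read for viability, then a luciferase luminescence read for Nrf2/ARE activity.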
An asterisk follows results filed as active; ? = inconclusive; . = not tested or not shown; ! = a repeat was not active; [ ] = another dose, or the depositor's remark. Compounds with a hit are over-represented: about 3.6% of the library has one in this group of screens. The call rests on the fitted dose curve; in most records, active means well fitted curve in the direction sought with a large enough effect; inconclusive means small, poorly fitted or top-dose-only effect, or another doubt; inactive means no such curve, though single readings can be large; an effect the other way counts as inactive or inconclusive. Potency means the concentration at half of the fitted maximal effect.

SMILES	Nrf2 ARE act	A549 tox	HepG2 tox	TGFb inhibitor	Nrf2 block
COCC1CCCN(Cc2cn(-c3ccccc3F)nc2-c2cc(C)sc2C)C1 (stereo unspecified)	12.4%	-8.8%	-100.1%	?	-29.3%
COc1ccc(OC)c(NC(=O)c2c(C)oc3ncnc(N4CCOCC4)c23)c1	0.9%	10.8%	-15.6%	-22.9%	?
CCN(CC)C(=O)[C@H]1C[C@H](CC(=O)NCCCN(C)C)C(=O)N2CCc3c([nH]c4ccc(Cl)cc34)[C@]12C	16.0%	-21.5%	-41.7%	?	7.8%
O=C1CCCCCN1CP(=O)(O)CN1CCCCCC1=O	-0.9%	-7.7%	-1.1%	0.3%	-4.9%
Cc1cc(C)cc(CSCC(=O)N/N=C/c2ccc(OCC(=O)NCc3ccco3)cc2)c1	3.7%	-15.4%	-3.3%	-26.4%	14.6µM*
C#CCOCCOCCOCCNc1nc(N2CCN(C(=O)CCCCCCCCCCNC(=O)[C@@H](CCC(=O)O)n3cc(CCCCCN)nn3)CC2)nc(N2CCN(C(=O)CCCCCCCCCCNC(=O)[C@H]([C@@H](C)CC)n3cc(CCCCCN)nn3)CC2)n1	-2.1%	?	-65.5%	?	?
Cc1nc2ccc(S(=O)(=O)N(C)CC(=O)NCc3ccc4c(c3)OCO4)cc2s1	-1.0%	2.9%	-20.9%	-26.5%	-12.6%
Cc1cccc(CSc2cccc3cccnc23)c1	22.4µM*	-1.7%	2.3%	?	-7.7%
COc1cc2c(NC3CCN(C)CC3)nc(N3CCCCC3)nc2cc1OCCCN(C)C	.	.	-78.2%	10µM*	.
O=[N+]([O-])c1ccccc1NCc1ccc(O)c2ncccc12	.	?	.	.	6.51µM*
Nc1c(S(=O)(=O)c2cccs2)c2nc3ccccc3nc2n1/N=C/c1cccc(O)c1	-0.9%	?	-35.3%	?	25.9µM*
COc1ccc(CCNC(=O)CSc2nc(O)c(C(C)C)c(=O)[nH]2)cc1OC	0.0%	3.9%	-12.6%	25.1%	10.6%
Nc1ccc(N2CCCCC2)c2nonc12	20.8%	-6.3%	-75.9%	12.6µM*	?
Cc1ccc(S(=O)(=O)NNC(=S)NCC2CCCO2)cc1 (stereo unspecified)	0.1%	-0.9%	-9.8%	-0.6%	15.2%
CC(C)NC(=O)C(C)n1cccc1C(=O)c1ccccc1 (stereo unspecified)	-0.2%	-8.2%	-2.2%	?	3.0%
Cc1noc(NS(=O)(=O)c2ccc(NC(=O)CSc3nnc(-c4ccccc4)n3C3CCCCC3)cc2)c1C	0.2%	-1.8%	11.9%	-9.1%	27.2%
CCC1CCC2(CC1)NC(=O)N(CC(=O)Nc1cccc(S(=O)(=O)N(C)c3ccccc3)c1)C2=O (stereo unspecified)	2.4%	-1.3%	-13.7%	?	16.4µM*
O=C(Oc1ccc(NC2=C(Cl)C(=O)c3ccccc3C2=O)cc1)c1ccc([N+](=O)[O-])cc1	5.5%	2.6%	4.2%	-8.8%	10.5%
Cc1ccc(N2CCN(C(=O)c3ccccc3NC(=O)C3CCCCC3C(=O)O)CC2)cc1 (stereo unspecified)	-0.9%	-0.4%	-43.8%	-17.8%	-7.5%
CCOc1ccc(-c2cn3c(n2)sc2cc(C(=O)NCCCN4CCCCCC4)ccc23)cc1	12.5%	0.9%	11.2µM*	?	-5.5%
Cn1cc(S(=O)(=O)N2CCCC2)cc1C(=O)NCc1ccccc1	-0.7%	1.0%	-6.2%	1.6%	3.0%
CCn1c(=O)cc(SCC(=O)NCCc2cc(OC)ccc2OC)c2ccccc21	-0.1%	-12.3%	-0.5%	-32.9%	-15.1%[9.27 µM]
COc1ccc(NS(=O)(=O)c2c(C)cc(C)cc2C)cc1	-0.5%	?	-27.2%	-0.1%	20.6µM*
Cc1ccc(S(=O)(=O)c2nc(-c3ccccc3F)oc2NCc2ccccc2)cc1	-1.0%	17.6%	-8.9%	-5.4%	-3.6%
COc1ccc(CCNC(=O)c2ccc(CNS(=O)(=O)c3ccc(C(C)(C)C)cc3)cc2)cc1OC	-0.2%	8.0%	-20.1%	0.5%	?
SMILES	Nrf2 ARE act	A549 tox	HepG2 tox	TGFb inhibitor	Nrf2 block
CCc1ccccc1NC(=O)CSc1nc2n[nH]c(C)c2c(=N)n1-c1cccc(OC)c1	7.1%	?	-33.9%	-0.6%	18.4µM*
Cc1ccc(-n2c3nc(=O)[nH]c(=O)c-3cc3cc([N+](=O)[O-])ccc32)cc1C	3.4%	?	-1.6%	1.1%	14.6µM*
Cc1cccc2sc(N(CCCN(C)C)C(=O)COc3ccccc3)nc12	7.6%	-0.9%	-32.1%	.	23.2%
CC(C)C(=O)Nc1ccc(COc2ccccc2CN(Cc2ccccc2)C(=O)OC(C)(C)C)cc1	4.2%	-0.6%	-7.8%	-14.3%	?
Cc1ccc[n+](CC2OCc3ccccc3CO2)c1	-0.7%	0.4%	-0.3%	-3.1%	7.31µM*
COc1ccc(O)c(/C=N/n2c(-c3ccco3)csc2=Nc2cccnc2)c1	15.7%	-2.2%	-39.0%	?	-12.5%
CC(C)(C)c1ccc(C(=O)CC(Sc2ccc(Cl)cc2)C(=O)O)cc1 (stereo unspecified)	?	1.5%	15.8µM*	?	1.5%
C=CCC[C@H](Cc1ccc(F)cc1)C(=O)OC[C@@H](Cc1c[nH]c2ccccc12)NC(=O)[C@@H](CC=C)CC(=O)N[C@@H](CO)Cc1ccccc1	0.9%	?	-56.5%	10µM*	?
O=C(/C=C/c1cn(-c2ccccc2)nc1-c1cccnc1)N1CCCC1	4.1%	?	-28.2%	-23.4%	-18.0%
CCOc1ccc(NC(=O)c2ccc3c(=O)n4c(nc3c2)CCCCC4)cc1	0.2%	-0.1%	8.91µM*!	5.9%	?
Cc1ccc(NC(=O)C(C)c2ccc([N+](=O)[O-])cc2)cc1Cl (stereo unspecified)	2.1%	-7.2%	-0.4%	?	-14.8%
O=C(Nc1ccccc1F)c1ccc(CSc2ncccn2)cc1	3.5%	1.6%	1.4%	6.9%	?
Cn1nc(C(=O)Nc2cccc(Cl)c2)cc1C(=O)Nc1cccc(Cl)c1	-0.2%	?	-54.6%	?	13µM*
O=C(Nc1ccc(Br)cc1)c1cccc(OC(=S)N2CCOCC2)c1	3.2%	-15.2%	-25.3%	?	16.4µM*
CC(C)Cn1c(N)c(C(=O)COC(=O)c2ccc3c(c2)OCCO3)c(=O)n(C)c1=O	-0.1%	-14.9%	-33.2%	-16.5%	10.3µM*
CN(C)S(=O)(=O)c1cccc(NC(=O)CSc2nc3ccccc3[nH]2)c1	-0.1%	-17.9%	-1.5%	?	20.6µM*
O=S(=O)(Nc1ccc(-c2csc(-c3ccccc3)n2)cc1)c1ccccc1	3.3%	2.1%	14.1µM*	?	-12.7%
COc1ccc(C2=NNC(=O)CC2)cc1	0.1%	27.3%	4.6%	-7.5%	11.7%
O=C(C[C@H]1C/C=C\C[C@H](NC(=O)OCC2c3ccccc3-c3ccccc32)C(=O)OC[C@H](Cc2ccccc2)NC1=O)N[C@H](CO)Cc1ccccc1	0.7%	-6.0%	12.6µM*	?	4.1%
Nc1ncnc2c1c(-c1ccc(Oc3ccccc3)cc1)cn2C1CCCC1	5.9%	-9.6%	-70.1%	22.4µM*	?
O=c1[nH]c(=O)n(C2CC(O)C(CO)O2)cc1Br (stereo unspecified)	3.6%	-2.8%	-9.1%	-13.2%	?
Cc1ccc(/C=C2\SC(=S)N(CC(=O)Nc3cccnc3)C2=O)cc1	1.6%	1.0%	1.3%	17.7%	-13.7%
